Data reported in PubChem BioAssay AID1303 (The Scripps Research Institute Molecular Screening Center, 2008).
This is one part of the list. Values without a mark were called inactive. Activity calls are given as the source filed them.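 The calls were made as follows: active = inhibition above the mean of solvent-only control wells plus 3 SD of those wells (cut at about 15% in these data); inactive = the rest.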

Assay: inhibition of NF-kB transcriptional signalling – cell-based, HEK293T, luciferase luminescence, TNF-alpha, counter-screen for STAT1 inhibitor project (AID 1303);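 also: 0% = DMSO with TNF-alpha and 100% = MG-132 control with TNF-alpha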
Conditions: HEK293T NF-kB luciferase reporter, TNF-alpha induced, at 5.7 µM, hits give high values

**Q.** With COc1ccc(C(=O)Nc2ccccc2C(=O)N/N=C/c2ccccc2OC)cc1 as the molecule, how does the inhibition read?
**A.** The inhibition was 10.2%.

**Q.** With CCOC(=O)N1CCN(C(=O)CSc2nnc(-c3c[nH]c4ccccc34)n2CCOC)CC1 as the molecule, how does the inhibition read?
**A.** The inhibition was 3.03%.

**Q.** Which inhibition does the source give for CCOC(=O)N1CCN(C(=O)C2CCN(c3ncnc4c3sc3cccc(F)c34)CC2)CC1 here?
**A.** Its inhibition is 20.1% (active).

**Q.** Which inhibition does the source give for Cc1ccc(C2=Nc3c(ccc4ccccc34)C(c3ccncc3)=NN2)cc1 here?
**A.** Its inhibition is 4.77%.

**Q.** With CCOC(=O)C(=CNc1cccc(C)n1)C(=O)OCC as the molecule, how does the inhibition read?
**A.** The inhibition was -2.27%.

**Q.** For COc1ccc(C2CC(c3cccs3)=NN2c2nc(C)c(C(C)=O)s2)cc1OC (stereo not given), which inhibition is on record?
**A.** Its inhibition is 1.4%.

**Q.** Which inhibition does the source give for O=C(CCl)N(Cc1cccc([N+](=O)[O-])c1)c1cccc(Cl)c1 here?
**A.** Its inhibition is 37.9% (active).

**Q.** Which inhibition does the source give for NS(=O)(=O)c1cccc(NC(=O)CSc2nc3ccccc3n2-c2ccccc2)c1 here?
**A.** Its inhibition is 1.57%.

**Q.** For COC(=O)C1=CN(Cc2ccc(OC)c(OC)c2)C=C(C(=O)OC)C1c1cccs1, which inhibition is on record?
**A.** The inhibition was -1.6%.

**Q.** Which inhibition does the source give for C[C@@H]1C[C@@H]2O[C@H]2/C=C\C=C\C(=O)Cc2c(Cl)c(O)cc(O)c2C(=O)O1 here?
**A.** The inhibition was 54.9% (active).
